The panel holds about 83,000 compounds, 20% with a hit somewhere; the sample as a whole holds those more often.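 Method: cells in 96-well plates; compound added at one concentration; 48 h incubation; percent growth measured; values under 10 scored active.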 Calls of active or inactive are those of the source.
Assays:
Test in all cases: NCI-60 one-dose screen, 48 h (100 = growth as untreated, 0 = no growth, -100 = all killed)
Settings in all cases: 10 µM
HT29 colon = test system: HT29 colon
SNB-75 CNS = test system: SNB-75 CNS
SNB-19 CNS = test system: SNB-19 CNS
U251 CNS = test system: U251 CNS
PC-3 prostate = test system: PC-3 prostate
SK-MEL-5 melanoma = test system: SK-MEL-5 melanoma
LOX IMVI melanoma = test system: LOX IMVI melanoma
SK-MEL-28 melanoma = test system: SK-MEL-28 melanoma
SK-MEL-2 melanoma = test system: SK-MEL-2 melanoma
SN12C renal = test system: SN12C renal
UO-31 renal = test system: UO-31 renal
TK-10 renal = test system: TK-10 renal
ACHN renal = test system: ACHN renal
CAKI-1 renal = test system: CAKI-1 renal
A498 renal = test system: A498 renal
MOLT-4 leukemia = test system: MOLT-4 leukemia
SR leukemia = test system: SR leukemia
CCRF-CEM leukemia = test system: CCRF-CEM leukemia
EKVX NSCLC = test system: EKVX NSCLC
UACC-62 melanoma = test system: UACC-62 melanoma

Measured: growth

COc1cc(C2CC(c3ccc(Nc4ccnc5cc(Cl)ccc45)cc3)=NN2c2ccc(Cl)cc2)cc(OC)c1OC (stereo not drawn)
inactive: HT29 colon 32.6% | SNB-75 CNS 57.2% | SNB-19 CNS 67.9% | U251 CNS 51.9% | PC-3 prostate 36.4% | SK-MEL-5 melanoma 46.8% | LOX IMVI melanoma 56.3% | SK-MEL-28 melanoma 67.4% | SK-MEL-2 melanoma 55.2% | SN12C renal 59.5% | UO-31 renal 18.4% | TK-10 renal 64.1% | ACHN renal 38% | CAKI-1 renal 18.6% | A498 renal 52.3% | MOLT-4 leukemia 31.5% | SR leukemia 12.2%

COc1ccc(Nc2nc3ccc(NC(=O)NC4CCCCC4)cc3[nH]c2=O)cc1
inactive: HT29 colon 106% | SNB-75 CNS 82.6% | SNB-19 CNS 100% | U251 CNS 86.2% | PC-3 prostate 94.7% | SK-MEL-5 melanoma 90.9% | LOX IMVI melanoma 96.2% | SK-MEL-28 melanoma 93.1% | SK-MEL-2 melanoma 111% | SN12C renal 91.6% | UO-31 renal 94.5% | TK-10 renal 117% | ACHN renal 94.8% | CAKI-1 renal 87.7% | A498 renal 109% | CCRF-CEM leukemia 91.6% | SR leukemia 103%

O=S(=O)(NCCCNc1nccc(-c2c(-c3ccc(F)cc3)nc3sccn23)n1)c1ccc(F)cc1
active: HT29 colon 3.28% | UO-31 renal 3.14%
inactive: SNB-75 CNS 40.7% | SNB-19 CNS 93.2% | U251 CNS 35.9% | PC-3 prostate 32.3% | SK-MEL-5 melanoma 31.6% | LOX IMVI melanoma 28.3% | SK-MEL-28 melanoma 67.3% | SN12C renal 52.3% | TK-10 renal 38.3% | ACHN renal 30.8% | CAKI-1 renal 29.9% | A498 renal 56.3% | CCRF-CEM leukemia 17.5% | MOLT-4 leukemia 22.6% | SR leukemia 25.5%

Cc1ccc(NC(=O)Nc2cccnc2)cc1NC(=O)Nc1cccnc1
inactive: HT29 colon 89.6% | SNB-75 CNS 95.9% | SNB-19 CNS 94% | U251 CNS 79% | PC-3 prostate 43.4% | SK-MEL-5 melanoma 64.3% | SK-MEL-28 melanoma 98.8% | EKVX NSCLC 82.4% | SN12C renal 92% | UO-31 renal 85.3% | TK-10 renal 92.1% | ACHN renal 83.8% | A498 renal 90.7% | MOLT-4 leukemia 66.8% | SR leukemia 31.3%

Cc1cc(Cl)nc(N(CCCNc2ccnc3cc(Cl)ccc23)Cc2cccs2)n1
inactive: SNB-75 CNS 55.6% | SNB-19 CNS 42.9% | PC-3 prostate 10.1% | UACC-62 melanoma 10% | SK-MEL-28 melanoma 16.1% | SK-MEL-2 melanoma 16.9% | EKVX NSCLC 36.4% | SN12C renal 33% | TK-10 renal 28.4% | ACHN renal 25.8% | A498 renal 19.6%
active: U251 CNS 8.68% | SK-MEL-5 melanoma -74.3% | LOX IMVI melanoma -1.18% | UO-31 renal 5.57% | CCRF-CEM leukemia 2.62% | MOLT-4 leukemia -17.6% | SR leukemia -21.3%

COc1ccc2c(c1)O/C(=C\c1ncc([N+](=O)[O-])n1C)C2=O
active: SNB-75 CNS 3.5% | SNB-19 CNS 2.04% | U251 CNS -12.6% | PC-3 prostate 7.52% | SK-MEL-5 melanoma -94.2% | UACC-62 melanoma -85.1% | LOX IMVI melanoma -29.2% | SK-MEL-28 melanoma -31.9% | SK-MEL-2 melanoma -54.5% | SN12C renal -8.55% | UO-31 renal -39.2% | TK-10 renal -27.3% | ACHN renal 0.77% | CAKI-1 renal -26.7% | A498 renal -77.7% | CCRF-CEM leukemia 4.88% | MOLT-4 leukemia 2.86% | SR leukemia 7.55%

O=c1[nH]c2ccc(Cl)cc2c2ccccc12
inactive: SNB-75 CNS 33.2% | SNB-19 CNS 65.9% | U251 CNS 65.9% | PC-3 prostate 92.8% | SK-MEL-5 melanoma 70.6% | UACC-62 melanoma 88.3% | LOX IMVI melanoma 98.5% | SK-MEL-28 melanoma 94.6% | SK-MEL-2 melanoma 107% | EKVX NSCLC 41.8% | SN12C renal 87.8% | UO-31 renal 20.2% | TK-10 renal 81% | ACHN renal 48.9% | CAKI-1 renal 43.2% | CCRF-CEM leukemia 99.3% | MOLT-4 leukemia 119% | SR leukemia 75.4%

COc1ccc(NC2=NC(C)(CO)CS2)cc1 (stereo not drawn)
inactive: SNB-75 CNS 83.5% | SNB-19 CNS 103% | U251 CNS 101% | PC-3 prostate 82.2% | SK-MEL-5 melanoma 96.3% | UACC-62 melanoma 96.1% | LOX IMVI melanoma 95.7% | SK-MEL-28 melanoma 106% | SK-MEL-2 melanoma 108% | SN12C renal 91.1% | UO-31 renal 77.7% | TK-10 renal 110% | ACHN renal 96.7% | A498 renal 94.2% | CCRF-CEM leukemia 89.6% | MOLT-4 leukemia 96.7% | SR leukemia 126%

COc1cc2nc(Nc3cccc(NC(C)=O)c3)nc(N)c2cc1OC
active: CCRF-CEM leukemia -71.1% | MOLT-4 leukemia -89.5%
inactive: SNB-75 CNS 85% | SNB-19 CNS 103% | U251 CNS 94.7% | PC-3 prostate 60% | SK-MEL-5 melanoma 95.5% | UACC-62 melanoma 91.7% | LOX IMVI melanoma 86.7% | SK-MEL-28 melanoma 90.3% | EKVX NSCLC 133% | SN12C renal 95.5% | UO-31 renal 78.4% | TK-10 renal 150% | ACHN renal 102% | CAKI-1 renal 127% | A498 renal 95% | SR leukemia 107%

CNc1ncc(-c2ccc(C(F)(F)F)cc2)c(NC2CCCCCC2)n1
inactive: SNB-75 CNS 90.9% | SNB-19 CNS 85.2% | U251 CNS 58.9% | PC-3 prostate 61.8% | SK-MEL-5 melanoma 74.8% | UACC-62 melanoma 89.9% | LOX IMVI melanoma 85.8% | SK-MEL-28 melanoma 88% | SN12C renal 84% | UO-31 renal 38.4% | TK-10 renal 83.5% | ACHN renal 73.1% | CAKI-1 renal 60.9% | A498 renal 83.4% | CCRF-CEM leukemia 70.2% | MOLT-4 leukemia 68.2% | SR leukemia 43.9%

O=C1/C(=C/c2ccc([N+](=O)[O-])s2)Oc2ccccc21
active: SNB-75 CNS -7.58% | SNB-19 CNS -0.508% | U251 CNS -76.5% | PC-3 prostate -23.2% | SK-MEL-5 melanoma -64.8% | LOX IMVI melanoma -70.4% | SK-MEL-28 melanoma -35.9% | SN12C renal -23.1% | UO-31 renal -78.1% | TK-10 renal -21.5% | ACHN renal -55.3% | CAKI-1 renal -26.8% | CCRF-CEM leukemia -13% | MOLT-4 leukemia -6.14% | SR leukemia 7.01%
inactive: A498 renal 97.9%

O=C1ON=[N+](c2ccc(Cc3ccc([N+]4=NOC(=O)C4CN4CCOCC4)cc3)cc2)C1CN1CCOCC1 (stereo not drawn)
inactive: SNB-75 CNS 72.6% | SNB-19 CNS 86.5% | U251 CNS 62.8% | PC-3 prostate 56.5% | SK-MEL-5 melanoma 53.2% | UACC-62 melanoma 53.4% | LOX IMVI melanoma 65% | SK-MEL-28 melanoma 74.9% | SK-MEL-2 melanoma 78.6% | EKVX NSCLC 69.9% | SN12C renal 80.3% | UO-31 renal 44.3% | TK-10 renal 74.5% | CAKI-1 renal 49.3% | A498 renal 53.7% | CCRF-CEM leukemia 63.9% | MOLT-4 leukemia 68.4% | SR leukemia 23%

COc1ccc2c(c1)N(CCO)C1=C(C(=O)OC1)C2c1cc(OC)c(OC)c(OC)c1 (stereo not drawn)
active: U251 CNS 9.9% | SK-MEL-5 melanoma -24.7% | UACC-62 melanoma 8.69% | CAKI-1 renal 6.97% | A498 renal -12.2%
inactive: SNB-75 CNS 38.3% | SNB-19 CNS 19.1% | PC-3 prostate 21.9% | LOX IMVI melanoma 25.1% | SK-MEL-28 melanoma 65.6% | EKVX NSCLC 40.3% | SN12C renal 26% | UO-31 renal 15.2% | TK-10 renal 66% | ACHN renal 32.8% | CCRF-CEM leukemia 11.6% | MOLT-4 leukemia 19.3% | SR leukemia 23.5%

C#Cc1ccc(-n2c(/C=C/c3ccc4ccccc4c3)nc3ncccc3c2=O)cc1
inactive: SNB-75 CNS 47.3% | SNB-19 CNS 75.3% | U251 CNS 43.2% | PC-3 prostate 13.7% | UACC-62 melanoma 26.7% | SK-MEL-28 melanoma 58.8% | SN12C renal 28.9% | UO-31 renal 13.7% | TK-10 renal 21.4% | ACHN renal 23.1% | CAKI-1 renal 13%
active: SK-MEL-5 melanoma -90.3% | LOX IMVI melanoma -39% | SK-MEL-2 melanoma -33.2% | A498 renal -2.88% | CCRF-CEM leukemia 2.66% | MOLT-4 leukemia 4.88% | SR leukemia 4.43%

CC/C(=N\N=C(/CC)c1ccc(Br)cc1)c1ccc(Br)cc1
inactive: SNB-75 CNS 89.9% | SNB-19 CNS 108% | U251 CNS 105% | PC-3 prostate 94.2% | SK-MEL-5 melanoma 104% | UACC-62 melanoma 87.9% | LOX IMVI melanoma 98.7% | SK-MEL-28 melanoma 104% | SK-MEL-2 melanoma 97.3% | EKVX NSCLC 90.6% | SN12C renal 96% | UO-31 renal 92.6% | TK-10 renal 111% | ACHN renal 94.4% | CAKI-1 renal 99.3% | A498 renal 103% | CCRF-CEM leukemia 105% | MOLT-4 leukemia 105% | SR leukemia 96.9%

O=C1/C(=C/c2ccc(Cl)cc2)SC(=Nc2ccc(Cl)cc2)N1Cc1nc2ccccc2[nH]1
active: CAKI-1 renal 8.38%
inactive: SNB-75 CNS 27.1% | SNB-19 CNS 75% | U251 CNS 76.2% | PC-3 prostate 41.6% | SK-MEL-5 melanoma 81.3% | UACC-62 melanoma 64.6% | SK-MEL-28 melanoma 92.6% | SK-MEL-2 melanoma 88.4% | EKVX NSCLC 64.5% | SN12C renal 79.3% | UO-31 renal 37.5% | TK-10 renal 104% | ACHN renal 91.9% | CCRF-CEM leukemia 62.6% | MOLT-4 leukemia 57.3% | SR leukemia 46.6%

From PubChem BioAssay (NCI)
